Assay results: PubChem BioAssay (NCI)
This is part of a sample that, as a whole, favours compounds with a hit. Of some 83,000 tested, about 20% had one in any assay.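 In brief: 96-well plates, 48 h treatment, single concentration, percent growth endpoint.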 A number with no mark means an inactive call. The source made the active and inactive calls.

Each molecule was assayed on OVCAR-8 ovarian (assay: NCI-60 one-dose screen, 48 h (100 = growth as untreated, 0 = no growth, -100 = all killed)). Settings: 10 µM unless noted.
Protocol: Growth inhibition of the OVCAR-8 human tumor cell line is measured as a screen for anti-cancer activity. Cells are grown in 96 well plates and exposed to the test compound for 48 hours. Compounds are tested at a single concentration, which is 10^-5 M for most compounds. The reported endpoint is percent growth (GI% or GIPRCNT), where numbers from 0 - 100% represent growth inhibition, and numbers from -100% - 0 represent cell death. For example, a value of 40 represents 60% growth inhibition. A value of 0 means no net growth occurred over the course of the experiment. A value of -40 indicates 40% of cells at the beginning of the experiment died by the end of the experiment. A value of -100 means all cells are dead at the end of the experiment.
NCI-60 Human Tumor Cell Lines Screen was performed using the standard one-dose NCI protocol, which is described in more detail at https://dtp.cancer.gov/discovery_development/nci-60/default.htm.
Compounds with GIPRCNT values below 10 were considered active. Activity score was based on GIPRCNT using the following formula: […]
Score is 0 for GIPRCNT values of 100 or above, 50 for GIPRCNT values of 0, and 100 for GIPRCNT values of -100.

SMILES | growth
COc1ccc(C2C(c3ccccc3)C(=O)N2c2cc(OC)c(OC)c(OC)c2)cc1I (stereo not given) | 16.7%
Cc1cc(O)cc(O)c1N=NC1=NCCS1 | 101%
COc1ccc2c(c1)C1(C(=O)N2)C(C#N)=C(c2ccccc2)Nc2c1c(-c1ccccc1)nn2-c1ccccc1 (stereo not given) | -10.9% (active)
CCCCOc1nc2ccc(C)cc2cc1/C=C/C(=O)/C=C/c1ccc2c(c1)OCO2 | 38.7%
COc1cc(-c2csc(NC(=O)Nc3ccc(C(F)(F)F)cc3)n2)cc(OC)c1OC | 3.06% (active)
COc1ccc(C(=O)c2cc(OC)c(C)c(OC)c2)cc1OC(=O)CCl | 25.4%
COc1cc(NC(=O)c2cc(O)c(C/C=C(\C)CCC=C(C)C)c(O)c2)cc2c1O[C@]1(C)CC[C@@H](O)C(C)(C)[C@H]1C2 | 23.5%
C#CCOC(=O)[C@]1(C)CCC[C@]2(C)[C@H]3C[C@H]4C(C(C)C)=C[C@]3(CC[C@H]21)[C@@H]1C(=O)CCC(=O)[C@@H]14 | 90.5%
COc1ccc(C2N(c3cc(OC)c(OC)c(OC)c3)C(=O)C2(F)F)cc1F (stereo not given) | 44.1%
CCOC(=O)c1c(C)nc2c(c1N)/C(=C/c1ccccn1)C(=O)N2Cc1ccccc1 | -7.26% (active)
COc1ccc(-n2nc(C(=O)NCC(=O)O)nc2-c2ccccc2)cc1 | 111%
Cc1cccc2nc3c(n12)C(=O)C(=O)c1ccccc1-3 | 46.9%
CC(C)(C)c1ccc2oc(=O)n(SC(Cl)(Cl)Cl)c2c1 | 111%
CCOC(=O)c1c(C)nc2c(c1N)CC(=O)N2CCc1ccccc1 | 24.3%
COc1ccc(/C=C(/C(=O)N2CCCC2)c2cc(OC)c(OC)c(OC)c2)cc1 | 40%
CC(/C=C/c1ccccc1)=N/NC(=O)c1ccncc1 | 101%
CCOC(=O)c1c(C)nc2c(c1N)/C(=C/c1ccc[nH]1)C(=O)N2Cc1ccc(C(F)(F)F)cc1 | 28.5%
CC(=O)ON1CCCC(P(=O)(OCOC(=O)C(C)(C)C)OCOC(=O)C(C)(C)C)C1=O (stereo not given) | -0.681% (active)
O=C(Nc1cc(Nc2ncccc2-c2ncnc3nc[nH]c23)ccc1F)c1cc(C(F)(F)F)cc(C(F)(F)F)c1 | -9.42% (active)
COc1ccc(/C=C/C(=O)Nc2ncnc3nc[nH]c23)cc1 | 103%

SMILES | growth
COc1ccc2cc(/C=C3\N=C(c4cc(OC)c(OC)c(OC)c4)OC3=O)c(OC)nc2c1 | 98.4%
O=Cc1[nH]c(Sc2ccccc2)c2ccccc12 | 68.6%
COc1cc(C2CC(c3ccc(Nc4nc(NCCO)nc(NCCO)n4)cc3)=NN2c2cc(Cl)cc(Cl)c2)cc(OC)c1OC (stereo not given) | 11.9%
[2H]c1cc2c(c([2H])c1F)/C(=C/c1[nH]c(C)c(C(=O)NCCN(CC)CC)c1C)C(=O)N2 | 63.1%
CCOC(=O)/C(=C/c1c(-c2ccccc2)[nH]c2ccccc12)C(=O)c1ccc(Cl)cc1 | 59.8%
CCOC(=O)c1cnn(-c2nc(-c3ccc(F)cc3)c(C#N)c(N3CCOCC3)n2)c1N | 100%
CN(CCC#N)C(=O)Nc1ccccc1 | 102%
COC(=O)c1oc2c(C(=O)/C=C/c3ccc(OC)cc3)c(OCCCN3CCCCC3)ccc2c1C | -22.7% (active)
O=C(CN1N=C(c2ccc(F)cc2)CCC1=O)Nc1nccs1 | 98.6%
C=C(C)[C@@H]1CCC=C2CC[C@]3(C)[C@H](CC[C@@H]4[C@@]5(C)CCCNC(C)(C)[C@@H]5CC[C@]43C)[C@H]21 | 3.48% (active)
Cc1c(Cl)cccc1NC(=O)c1sc2nc3c(cc2c1N)CCCCC3 | 31.5%
COc1ccc(C(C)c2cc(OC)c(OC)c(OC)c2)cc1 (stereo not given) | 10.9%
COc1ccc(-c2cs/c(=N\N=C\c3ccc(O)cc3O)n2/N=C/c2ccc(O)cc2O)cc1 | -17.1% (active)
N#CCNc1ccc(C(=O)O)cc1 | 102%
Nc1ccccc1NC(=O)c1ccc(CSc2nc(N3CCOCC3)c3cccn3n2)cc1 | 15.9%
CC1CCN(CCCCCOc2ccc3oc4cc(Cl)ccc4c(=O)c3c2)CC1 | 73.6%
C#C[C@@]1(O)[C@@H](CO)O[C@@H](n2cc(-c3ccco3)c3c(N)ncnc32)[C@@H]1O | 65.9%
O=[N+]([O-])c1ccc(N=Nc2c(O)c(N=Nc3cc([N+](=O)[O-])cc([N+](=O)[O-])c3O)cc(N=Nc3cc(S(=O)(=O)O)cc4cc(S(=O)(=O)O)cc(O)c34)c2O)cc1 | 108%
Cc1ccc(-c2nc(C#N)c(S(=O)(=O)N(C)CCO)o2)cc1 | 67.4%
O=S(=O)(O)c1ccc(N=NSc2ccc3ccccc3c2)cc1 | 108%
